In all, about 4,800 compounds went through this assay and about 410 (8.5%) showed an effect of 50% or more. For the sample, strong results were picked, then their nearest neighbours and some compounds at random.
The compounds below were run on Plasmodium falciparum (assay: Confirmatory screen in NF54 pLDH assay, in single point, at 2uM, 72h). Details: timepoint 72 hour.
Format: functional, Erythrocyte

Going from CN1CCC(N(Cc2ccccc2)C(=O)c2cc3cnccc3[nH]2)CC1 to Brc1cccc(NCCNC2CCN(Cc3cccnc3)CC2)c1, the “% Inhibition” value falls from 58% to 41%.

Compared with Cc1cc(N2CCC(NC3CCCC3Cc3ccc(F)cc3)CC2)nc(N)n1 (centres undefined), Cc1cc(N2CCC(NC3CCNC(c4ccccc4)C3)CC2)nc(C)n1 (centres undefined) is lower in “% Inhibition” value: 103% for the first, 33% for the second.

Compared with O=C(NCC1CC1)c1cc2c(OCc3ccc(Cl)cc3)cccc2[nH]1, COc1ccc(CNCc2cc3ccccc3[nH]2)cc1CN(C)C is lower in “% Inhibition” value: 53% for the first, 36% for the second.

First: Cc1cc(NC[C@H](O)COc2ccc(F)cc2)nc2ccccc12
Second: COc1ccc(-c2cc(-c3ccccc3O)n([C@@H]3C(=O)Nc4ccc(Br)cc43)n2)cc1
The “% Inhibition” value of the first is higher: 81% for the first, 46% for the second.

First: N#Cc1ccc(N2C[C@H](COCC3CC3)C3(CCN(Cc4cccc(O)c4)CC3)C2)cc1C(F)(F)F
Second: CC1(N2CCC2)CCC(NC[C@H]2CCN(Cc3ccccc3)C2)CC1 (some centres undefined)
The “% Inhibition” value of the first is higher: 89% for the first, 66% for the second.

Compared with COCCCN1CCC(Nc2ncnc3cc(C)c(C)cc23)CC1, Cc1nc2ccc(CNC3CCN(c4ccc(F)c(F)c4)CC3)cc2[nH]1 is lower in “% Inhibition” value: 94% for the first, 64% for the second.

Going from Cn1nnc(C(=O)N2CCCCC23CCCCCC3)n1 to CC(C)c1ccc(-c2nc(CN3CCCCC3)cc(CN3CCCCC3)c2O)cc1, the “% Inhibition” value rises from 59% to 92%.

Going from Cc1ccc2[nH]c(-c3cc4n(n3)CCN(c3ccnc(N)n3)C4)nc2c1C to CN1CCN(CCOc2ccccc2CN(C)Cc2cc3cc(F)ccc3[nH]2)CC1, the “% Inhibition” value rises from 97% to 104%.

First: c1ccc(CN2CCC(CCNC[C@@H]3CCCN4CCCC[C@H]34)CC2)cc1
Second: CN1CCN(CCNC2CCN3CCCC3C2)C(c2ccccc2)C1 (centres undefined)
The “% Inhibition” value of the first is higher: 63% for the first, 28% for the second.

First: CCN(Cc1cnn(-c2cccc(Cl)c2)c1)CC1CCN(C2CCN(C)CC2)CC1
Second: CCN(Cc1[nH]c2ccc(Cl)cc2c1C)CC1CCN(C2CCN(C)CC2)CC1
The “% Inhibition” value of the first is lower: 92% for the first, 102% for the second.

Compared with CC(C)c1ccc(-c2noc(CCN3CCN(CCCN(C)C)CC3)n2)cc1, c1ccc(CNc2ccc(-c3noc(C45CCCN(CCC4)C5)n3)cn2)cc1 is higher in “% Inhibition” value: 30% for the first, 99% for the second.

Compared with CCCc1cccc(CNC2CCN(C3CCN(C)CC3)CC2)c1, C[C@@H](CNC1CCN(C2CCN(C)CC2)CC1)c1cccc(Cl)c1 is higher in “% Inhibition” value: 71% for the first, 103% for the second.

First: c1cncc(-c2ccc(CNC3CCN(Cc4cccs4)CC3)cc2)c1
Second: CN(c1ccccc1)c1ccc(CN2CCN([C@H]3CCNC3)CC2)cc1
The “% Inhibition” value of the first is higher: 86% for the first, 0% for the second.

Compared with CN1CCC[C@H](CN2CCN(Cc3cc4n(n3)CCCNC4)CC2)C1, Fc1ccc(N2CCC(N[C@@H]3COC4(CCNCC4)C3)CC2)cc1F is higher in “% Inhibition” value: -7% for the first, 6% for the second.

In the case of N[C@H]1CC[C@@H](NC2CCN(c3ccc(F)c(F)c3)CC2)CC1, the “% Inhibition” value is reported as 35%.
